Measured values published in PubChem BioAssay AID1851 (National Center for Advancing Translational Sciences (NCATS), 2009).
About 5,700 (36%) of roughly 16,000 compounds were called active. Not shown: some 24% with an inconclusive outcome. Calls come from the whole dose curve; as a rule, active = well fitted curve in the direction sought with a large enough effect; inconclusive = small, poorly fitted or top-dose-only effect, or effect the other way; inactive = no such curve, though single readings can be large or run the other way. The list shows a part of the results.

Target: Cytochrome P450 1A2 (Homo sapiens) (UniProt P05177)
Test: Cytochrome panel assay with activity outcomes
Conditions: recombinant CYP, pro-luciferin dealkylation, luminescence, p450-cyp1a2; series mostly up to 57.1 µM; activity, negative = inhibition: at the top concentration
% is set by controls: 0 for no effect and ±100 for the full control effect.

Sequence of Cytochrome P450 1A2 (Homo sapiens) (P05177 whole entry, looked up): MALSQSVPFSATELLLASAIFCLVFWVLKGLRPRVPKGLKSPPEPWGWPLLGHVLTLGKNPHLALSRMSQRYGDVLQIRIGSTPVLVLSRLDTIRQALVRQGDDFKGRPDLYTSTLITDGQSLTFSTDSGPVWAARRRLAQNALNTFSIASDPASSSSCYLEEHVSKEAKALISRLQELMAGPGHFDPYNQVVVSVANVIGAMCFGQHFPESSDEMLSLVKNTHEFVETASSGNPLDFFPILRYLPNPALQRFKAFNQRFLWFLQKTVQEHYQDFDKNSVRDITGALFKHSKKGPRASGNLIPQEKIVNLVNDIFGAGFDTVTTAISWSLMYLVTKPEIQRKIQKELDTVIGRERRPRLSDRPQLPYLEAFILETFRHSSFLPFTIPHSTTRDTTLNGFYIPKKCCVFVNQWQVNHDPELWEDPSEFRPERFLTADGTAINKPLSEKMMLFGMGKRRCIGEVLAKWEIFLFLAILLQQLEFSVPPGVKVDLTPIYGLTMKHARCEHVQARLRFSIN

**Q.** With C=CCN(CC=C)C(=O)C(=O)c1cc(C)n(-c2ccc([N+](=O)[O-])cc2)c1C as the compound, how does the “activity, negative = inhibition” value read?
**A.** -5.98% (inactive)

**Q.** Which AC50 does the source give for Cc1ccc(NC(=O)c2cccc(N(C)C)c2)cc1NC(=O)c1ccc(O)cc1 here?
**A.** 1.26 µM (active)

**Q.** O=C(COc1ccc(Cl)cc1)N1CCN(Cc2ccc3c(c2)OCO3)CC1 was tested. Which AC50 did it give?
**A.** 5.01 µM (active)

**Q.** How did the activity, negative = inhibition turn out when CN(C)Cc1ccc(O)c(CN(C)C)n1 was run?
**A.** -8.37% [at 11.4 µM] (inactive)

**Q.** For CN(C)C(N)=NCCC[C@H](N)C(=O)O, which AC50 is on record?
**A.** inactive

**Q.** With Cc1cnc(CNc2ccnc(-c3ccccc3C(F)(F)F)n2)cn1 as the compound, how does the AC50 read?
**A.** 15.8 µM (active)

**Q.** CC1(CCC#N)N=C(SCCC#N)N(c2ccccc2)C1=O (centres undefined) was tested. Which “activity, negative = inhibition” value did it give?
**A.** -7.35% (inactive)

**Q.** Cc1ccccc1-c1ccc2ncnc(-n3ccnc3)c2c1 was tested. Which AC50 did it give?
**A.** 0.794 µM (active)

**Q.** CC(C)(C)c1nc(SCC(=O)Nc2ccc(N3CCOCC3)cc2)c2ccccc2n1 was tested. Which “activity, negative = inhibition” value did it give?
**A.** -25.2% (inactive)

**Q.** With COc1cccc(-c2cncnc2NCc2cccs2)c1 as the compound, how does the AC50 read?
**A.** 1.26 µM (active)

**Q.** For Cn1c(=N)c(S(=O)(=O)c2ccc(F)cc2)cc2c(=O)n3ccccc3nc21, which AC50 is on record?
**A.** 12.6 µM (active)

**Q.** Which AC50 does the source give for COc1ccccc1CCn1c(=O)c(-c2cn(C)c3ccccc23)nc2cncnc21 here?
**A.** 1.26 µM (active)

**Q.** For Cc1nc2cnc(Oc3ccccc3)nc2n(C2CC2)c1=O, which AC50 is on record?
**A.** 10 µM (active)

**Q.** O=C(O)C(Cc1ccccc1-c1ccccc1)C(=O)O was tested. Which activity, negative = inhibition did it give?
**A.** -6.71% [at 11.4 µM] (inactive)

**Q.** With Cn1c(=O)cc(OCCCC(=O)Nc2cccnc2)c2ccccc21 as the compound, how does the AC50 read?
**A.** 2 µM (active)

**Q.** Which “activity, negative = inhibition” value does the source give for Cc1ccc(NC(=O)c2cc(NC(=O)CCCC(=O)O)ccc2Cl)cc1Cl here?
**A.** 4.24% (inactive)

**Q.** For Cc1ccc(-n2c(O)cnc2Nc2nc(C)cc(C)n2)cc1, which AC50 is on record?
**A.** 5.01 µM (active)

**Q.** Which AC50 does the source give for COc1ccc(-n2c(=O)cnc3cnc(Oc4ccccc4)nc32)cc1 here?
**A.** 15.8 µM (active)

**Q.** For O=C1[C@H]2[C@H]3[C@H](O)[C@H](O)C/C(=N/OCc4ccccc4)[C@H]3CC[C@@H]2C(=O)N1C[C@@H]1CCCO1, which activity, negative = inhibition is on record?
**A.** -4.81% [at 11.4 µM] (inactive)

**Q.** Which AC50 does the source give for O=c1c(-c2ccccc2)nc2cnc(N3CCOCC3)nc2n1-c1ccccc1 here?
**A.** 12.6 µM (active)

**Q.** With COCCn1c(=O)c(-c2ccccc2)nc2cnc(N(C)C)nc21 as the compound, how does the AC50 read?
**A.** 3.16 µM (active)

**Q.** How did the AC50 turn out when CCc1c2c(nc3c(C(C)C)cccc13)-c1cccc(=O)n1C2 was run?
**A.** 0.398 µM (active)

**Q.** How did the “activity, negative = inhibition” value turn out when Cn1c(=O)[nH]c2ncn(C)c2c1=O was run?
**A.** -4.02% (inactive)

**Q.** With O=C(NNC(=S)Nc1ccccc1)c1ccco1 as the compound, how does the “activity, negative = inhibition” value read?
**A.** 0.324% (inactive)

**Q.** With CCOC(=O)c1ccc(Nc2nc(C(=O)OCC)nc3ccccc23)cc1 as the compound, how does the AC50 read?
**A.** 0.891 µM (active)

**Q.** How did the AC50 turn out when COc1cccc(Nc2ncc3nc(-c4cccs4)c(=O)n(CCC#N)c3n2)c1 was run?
**A.** 2.51 µM (active)

**Q.** How did the activity, negative = inhibition turn out when O=C1[C@H]2[C@H]3[C@H](O)[C@H](O)C/C(=N/OCc4ccccc4)[C@@H]3CC[C@@H]2C(=O)N1Cc1ccc2c(c1)OCO2 was run?
**A.** -8.98% [at 11.4 µM] (inactive)

**Q.** With CC1(C)CC(O)CC(C)(C)N1CC(O)COCCOc1ccc(Br)cc1 (centres undefined) as the compound, how does the “activity, negative = inhibition” value read?
**A.** 3.05% (inactive)

**Q.** CC1(C)O[C@@H]2O[C@H]([C@H](O)CO/N=C3/[C@H]4O[C@@H]4[C@@H](O)[C@H]4[C@H]3CCn3c(=O)n(-c5ccccc5)c(=O)n34)[C@@H](O)[C@@H]2O1 was tested. Which activity, negative = inhibition did it give?
**A.** -7.71% [at 11.4 µM] (inactive)

**Q.** COc1ccc(-c2cnnc(CCCn3ccnc3-c3ccccc3)n2)cc1 was tested. Which activity, negative = inhibition did it give?
**A.** -12.1% [at 11.4 µM] (inactive)

**Q.** With CN(C)CCOC(=O)c1ccc(N)cc1 as the compound, how does the activity, negative = inhibition read?
**A.** 1.14% [at 11.4 µM] (inactive)

**Q.** How did the AC50 turn out when O=C(Nc1cccc2ccccc12)/C(=C/c1ccc([N+](=O)[O-])cc1)NC(=O)c1ccccc1 was run?
**A.** 3.16 µM (active)

**Q.** For Cc1ccc(S(=O)(=O)O[C@@H]2[C@H]([C@@H]3COC(C)(C)O3)O[C@H]3OC(C)(C)O[C@@H]32)cc1, which activity, negative = inhibition is on record?
**A.** -15.9% [at 11.4 µM] (inactive)

**Q.** Which AC50 does the source give for Cc1ccc(-n2nc3c(c2NC(=O)c2cccs2)CSC3)cc1 here?
**A.** 1.58 µM (active)

**Q.** For C[C@@H]1NC(=O)[C@@H](C)COC(=O)[C@H](C)NC(=O)[C@@H](C)COC1=O, which activity, negative = inhibition is on record?
**A.** 0.211% [at 11.4 µM] (inactive)

**Q.** With CCCNS(=O)(=O)c1ccc(OCC(=O)OC)cc1 as the compound, how does the “activity, negative = inhibition” value read?
**A.** -14.8% (inactive)

**Q.** CN(C)c1ccc(-c2cc(NCc3ccccc3)ncn2)cc1 was tested. Which AC50 did it give?
**A.** 1 µM (active)

**Q.** With CC(C)Cn1c(C(C)C)nc([N+](=O)[O-])c1S(=O)(=O)c1ccc(F)cc1 as the compound, how does the “activity, negative = inhibition” value read?
**A.** -26.1% (inactive)

**Q.** With CCCCCCCCC(=O)N/N=C/c1ccccn1 as the compound, how does the AC50 read?
**A.** 4.47 µM (active)

**Q.** How did the AC50 turn out when Cc1nc2cnc(N3CCOCC3)nc2n(CCC#N)c1=O was run?
**A.** 12.6 µM (active)

**Q.** For CC(Oc1ccc(Cl)cc1Cl)C(=O)/C=C/N(C)C (centres undefined), which AC50 is on record?
**A.** 7.08 µM (active)

**Q.** With O=[N+]([O-])c1cc(Cc2cc([N+](=O)[O-])c3cccnc3c2O)c(O)c2ncccc12 as the compound, how does the activity, negative = inhibition read?
**A.** -31.1% [at 2.29 µM] (inactive)

**Q.** How did the AC50 turn out when O=c1c(-c2ccccc2)nc2cncnc2n1C1CC1 was run?
**A.** 2 µM (active)

**Q.** O=C1NCC2=C1C(c1ccc(Br)cc1)Nc1ccccc1N2 (centres undefined) was tested. Which AC50 did it give?
**A.** 17.8 µM (active)

**Q.** With OC[C@@H]1O[C@H](O)[C@@H](Cl)[C@H](O)[C@@H]1O as the compound, how does the “activity, negative = inhibition” value read?
**A.** 1.58% (inactive)

**Q.** Which AC50 does the source give for COc1cccc(CNc2ccc3nc(-c4ccc(N)cc4)c(OC)n3n2)c1 here?
**A.** 39.8 µM (active)

**Q.** CCCC1(C(=O)OC)C=C2C(=C(c3ccccc3)C(=O)C2C)CN1 (centres undefined) was tested. Which AC50 did it give?
**A.** 15.8 µM (active)

**Q.** O=C(CCN1C(=O)C2C3C=CC(C3)C2C1=O)Nc1ccc2ncccc2c1 (centres undefined) was tested. Which “activity, negative = inhibition” value did it give?
**A.** -7.75% (inactive)

**Q.** With Cc1c(C)n(C)c2ccc(C(=O)Nc3cccc4ccccc34)cc12 as the compound, how does the AC50 read?
**A.** 2 µM (active)

**Q.** With COCC(=O)N1CCN(c2ccc([N+](=O)[O-])cc2)CC1 as the compound, how does the “activity, negative = inhibition” value read?
**A.** -1.44% (inactive)

**Q.** COc1ccccc1N1CCN(Cc2cc(=O)n3ccsc3n2)CC1 was tested. Which “activity, negative = inhibition” value did it give?
**A.** -3.58% (inactive)

**Q.** With CCn1c2ccccc2c2cc(N=C3SC(CC(=O)Nc4ccccc4OC)C(=O)N3C)ccc21 (centres undefined) as the compound, how does the “activity, negative = inhibition” value read?
**A.** -20.4% (inactive)

**Q.** CC12CC[C@@H]3c4ccc(OP(=O)(O)O)cc4CCC3C1CCC2=O (some centres undefined) was tested. Which activity, negative = inhibition did it give?
**A.** -13.4% [at 2.29 µM] (inactive)

**Q.** How did the activity, negative = inhibition turn out when CCOC(=O)C1=C[C@@]2(CC)CCCN3CCc4c(n1c1ccccc41)[C@H]32 was run?
**A.** -14.8% [at 25.6 µM] (inactive)

**Q.** Which “activity, negative = inhibition” value does the source give for Cc1cnc(CNc2ncnc3ccc(-c4ccccc4CN(C)C)cc23)cn1 here?
**A.** -18.6% (inactive)

**Q.** c1ccc(CNc2ccnc(-c3ccc4c(c3)OCO4)n2)cc1 was tested. Which AC50 did it give?
**A.** 0.398 µM (active)

**Q.** How did the “activity, negative = inhibition” value turn out when Cc1cc(Cc2cc(Cc3cc(C)cc(C(C)(C)C)c3O)c(C)cc2C)c(O)c(C(C)(C)C)c1 was run?
**A.** -17.1% [at 2.29 µM] (inactive)

**Q.** How did the AC50 turn out when Cc1cc(OCCn2cc(/C(N)=N/O)c3ccccc32)ccc1Cl was run?
**A.** 2 µM (active)

**Q.** Which AC50 does the source give for CCNc1ncc2nc(-c3ccccc3)c(=O)n(C)c2n1 here?
**A.** 0.398 µM (active)
